MARV entry inh: qHTS for inhibitors of binding or entry into cells for Marburg Virus; Marburg virus pseudotyped entry inhibition, cell reporter; Potency, µM (series often up to 37.8 µM), for inactives: at the highest dose activity change, negative = inhibition, usual class: inhibitors; actives 1.8% (n = 300,000); AID 540276, 2011; calls by dose curve; tested in HEK293 cells; further: potency means the concentration at half of the fitted maximal effect
LASV entry inh: qHTS for Inhibitors of binding or entry into cells for Lassa Virus | Lassa virus pseudotype entry inhibition, cell reporter | Potency, µM (top dose mostly 37.9 µM), for the others: at the highest dose activity change, negative = inhibition, most hits filed as inhibitors | actives 1.2% (n = 300,000) | AID 540256, 2011; calls by dose curve; tested in HEK293 cells; further: potency means the concentration at half of the fitted maximal effect; nearly all actives have a fitted effect of over 50% in size
VACV mCherry inh: qHTS for Stage-Specific Inhibitors of Vaccinia Orthopoxvirus: mCherry Reporter Primary qHTS; actives 0.63% (n = 310,000); Vaccinia virus mCherry reporter infection, fluorescence; Potency, µM (top dose mostly 36.5 µM), for inactives: at the highest dose activity change, negative = inhibition, most hits filed as inhibitors; calls by dose curve; tested in A549 cells; further: potency means the concentration at half of the fitted maximal effect; nearly all actives have a fitted effect of over 35% in size
FMDV inh: High Throughput Screening for Foot and Mouth Disease Virus Antivirals | actives 1.2% (n = 410,000) | Potency, µM (top dose mostly 57.9 µM), without a hit: at the highest dose activity change, negative = inhibition, usual class: inhibitors | AID 1159524, 2015 | FMDV antiviral cell-based qHTS; calls by dose curve; tested in HEK293T cells; further: read-out not given here; potency means the concentration at half of the fitted maximal effect; nearly all actives have a fitted effect of over 45% in size
Vaccinia Venus: qHTS for Stage-Specific Inhibitors of Vaccinia Orthopoxvirus: Venus Reporter Primary qHTS. Vaccinia virus Venus reporter expression, fluorescence. Potency, µM (doses to about 36.5 µM), inactives show top-dose activity change, negative = inhibition, actives largely listed as inhibitors. actives 0.46% (n = 330,000). AID 720580, 2013; calls by dose curve; tested in A549 cells; further: potency means the concentration at half of the fitted maximal effect; nearly all actives have a fitted effect of over 30% in size
HCMV antiviral: qHTS Assay for inhibitors of the human cytomegalovirus (HCMV); HFF cells, HCMV-luciferase reporter, 72 h; active compounds read low; activity change, negative = inhibition, % at 57.5 µM; actives 4.5% (n = 410,000); AID 1259415, 2018; in the data active means activity change below about -60%; inconclusive means no clear call, values can overlap the other calls; inactive means above about -39%
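Compounds were evaluated in HFFs infected with an HCMV luciferase reporter virus (MOI 1 PFU/cell). Luciferase in lysates collected 72 h post infection served as the replication measure.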
Starred values were filed as active, the others as inactive; i = inactive; ? = inconclusive; . = no result shown; ! = not active in a repeat; [ ] = dose if it differs, or a comment. The list is not random: actives were taken first. Their share in the collection is about 6.5%. On the % scale 0 is the no-effect control and ±100 the full control effect.

SMILES | MARV entry inh | LASV entry inh | VACV mCherry inh | FMDV inh | Vaccinia Venus | HCMV antiviral
O=C(Nc1cccc(C(=O)O)c1)/C(=C\C=C\c1ccccc1)NC(=O)c1ccccc1 | 22.3%[46.1 µM] | 12.7%[46.1 µM] | -0.8% | 4.1% | -7.7% | -104.4*
COc1ccc(OC)c(CCNC(=O)c2c3c(nc4ccccc24)C(=O)N(C2CCCCC2)C3)c1 | . | ? | -14.8% | -10.7% | -8.1% | 39.7
COc1ccc(-c2[nH]ncc2[C@@H]2C[C@H]3CN(Cc4ccccc4C)C(=O)[C@]34CCCN24)cc1 | . | . | . | 13.6% | . | -71.2*
Cc1ccc(-c2cc(-c3coc4ccc(Cl)cc4c3=O)c3c(n2)-c2ccccc2OC3)cc1 | 11.9%[46.1 µM] | ? | -0.6% | 1.0% | -3.0% | 13.6
CCN1CCN(C(=O)CCc2nnc3ccc(N4CCN(c5cccc(OC)c5)CC4)nn23)CC1 | . | . | . | -12.2% | . | -22.7
CC(C)CCNC(=O)c1c(N)n(Cc2ccc3c(c2)OCO3)c2nc3ccccc3nc12 | ? | -20.6% | . | -14.0% | . | -34.5
COc1ccc2c(c1O)-c1c(OC)c(OC)cc3c1[C@@H](C2)N(C)CC3 | . | . | i | 15.1% | -20.9% | .
O=C1CC(c2nc3ccccc3[nH]2)CN1c1cccc(C(F)(F)F)c1 (centres undefined) | 0.3% | ? | i | ? | -22.2% | -96.4*
O=C1C=C[C@]23OCC[C@@]2(c2ccccc2)CCCC3=C1 | . | . | . | . | . | -4.4
Cc1ccc2nc(-c3ccc(N=Nc4cc(S(=O)(=O)O)c5ccccc5c4O)cc3)sc2c1S(=O)(=O)O | . | . | 39.9% | . | 98.4% | .
COc1ccc2c(c1)/C(=C\c1cccc(/C=C3/C(=O)Nc4ccc(OC)cc43)n1)C(=O)N2 | 1.58µM* | 2.82µM* | -5.2% | 7.08µM* | -15.4% | -98.0*
CCCN1CCc2cccc3c2[C@H]1Cc1ccc(O)c(O)c1-3 | ? | ? | -1.1% | -20.5% | -8.9% | .
COc1cccc(C2(CC(=O)N3CCN(c4nonc4C)CC3)CC(=O)N(C3CCCC3)C2=O)c1 (centres undefined) | . | . | -3.0% | 31.7% | -15.0% | .
COc1ccc(CCN2CCCn3c2nc2c3c(=O)n(CC(N)=O)c(=O)n2C)cc1OC | 4.9% | -6.3% | -13.5% | -9.8% | -2.6% | 18.1
COc1ccc(N2CCN(C3CCCN(S(=O)(=O)c4ccc(C)cc4C)C3)CC2)cc1 (centres undefined) | . | . | . | 21.5% | . | -73.1*
COc1cccc(CNC(=O)c2oc3c(c2C)-c2nn(Cc4cccc(Cl)c4)cc2CC3)c1 | . | 27.1%[46.1 µM] | -18.1% | -22.8% | -10.1% | -92.0*
CNc1ccccc1C(C)(C)c1cc(-c2ccc(F)cc2)no1 | ? | -14.2% | ? | ? | -24.5% | -84.7*
Cc1cc(C)c(NC(=O)C2CC(=O)N(C3CCCC3)C2)c(C)c1 (centres undefined) | . | . | . | -1.6% | . | -72.4*
CCc1ccc2c(CN3CCN(S(=O)(=O)c4ccccc4F)CC3)cc(=O)oc2c1 | 11.2µM* | ? | -14.2% | ? | -11.0% | -2.7
Cc1ccc(C)c(OCC(=O)N/N=C/c2ccc(N3CCOCC3)cc2)c1 | . | . | i | ? | -5.2% | 6.0
CN1CCN(C(c2ccc(F)cc2)c2ccc3cccnc3c2O)CC1 (centres undefined) | . | . | . | -4.5% | . | .
CCCCNC(=O)C(C)(C)n1cc(NC(=O)c2cc(C)oc2C)cn1 | . | . | . | . | . | 2.8
CCC(=O)Nc1cccc(C(=O)/C=C/c2ccccc2)c1 | ? | 10µM* | . | 17.8µM* | -18.9% | -104.5*
CC(=O)NC(c1ccco1)c1cc(Cl)c2ccc(Cl)nc2c1O (centres undefined) | . | . | . | 0.0% | . | -28.7
CN=c1sc2ccccc2n1C[C@@H](O)COCc1ccco1 | 0.4%[46.1 µM] | . | . | . | . | .
SMILES | MARV entry inh | LASV entry inh | VACV mCherry inh | FMDV inh | Vaccinia Venus | HCMV antiviral
CC(C)C(=O)NC(c1ccc([N+](=O)[O-])cc1)c1c(O)ccc2ccccc12 (centres undefined) | 6.4% | -2.9% | . | ? | . | -29.0
CCN(C(=O)CSc1ncccc1C(=O)Oc1cccc([N+](=O)[O-])c1)c1cccc(C)c1 | 4.5% | 8.6% | -14.4% | 25.1µM* | -6.5% | 32.2
c1coc(CNc2nc3ccccc3s2)c1 | ? | ? | -23.0% | 85.1% | -18.5% | 127.4
Cc1cnc(NC(=O)c2sc3ccccc3c2Cl)s1 | ? | ? | i | -54.0% | -7.0% | -13.8
COc1ccccc1CC(Cc1nc2ccccc2[nH]1)c1nc2ccccc2[nH]1 (centres undefined) | ? | 29.9%[46.1 µM] | -8.1% | -16.0% | -5.6% | -18.9
COc1ccc(CC(=O)NNC(=O)CCC(=O)Nc2cc(C)ccc2C)cc1 | -8.1%[46.1 µM] | -8.4% | -17.5% | -9.3% | -9.4% | -103.6*
COc1cc(-c2cccc(OC)c2OC)cc2c1OCCN(Cc1cn[nH]c1-c1ccc(Cl)cc1)C2 | . | . | -9.3% | -17.1% | -25.8% | .
CNc1ccccc1C(C)(C)c1cc(-c2cccc([N+](=O)[O-])c2)no1 | 4.47µM* | ? | ? | -8.0% | -3.6% | ?
CC(C)CON=C1C[C@@H](O)[C@@H](O)[C@@H]2[C@H]3C(=O)N(C4CCCCC4)C(=O)[C@@H]3CC[C@@H]12 | -20.1%[14.2 µM] | -25.6%[14.3 µM] | . | . | . | .
NC1CCc2ccccc21 (centres undefined) | . | . | 27.6% | . | -5.1% | .
C(=C\c1ccccc1)/CN1CCN(C(c2ccccc2)c2ccccc2)CC1 | 20.6µM*! | 14.6µM*! | i | 0.0% | -25.3% | ?
Cc1cccc(C)c1NC(=O)[C@H]1CCCCN1C | 9.6% | . | . | . | . | .
COc1ccc2cc1Oc1ccc(cc1)C[C@H]1c3cc(c(OC)cc3CCN1C)Oc1c(OC)c(OC)cc3c1[C@@H](C2)N(C)CC3 | . | . | -28.0% | 0.0% | -29.6% | -66.5*
Cc1nc(-c2ccc(F)cc2)sc1CCNC(=O)c1cccs1 | . | -3.0%[46.1 µM] | -0.4% | 0.0% | -3.8% | 12.8
Cc1cccc(NC(=O)CN2C(=O)S/C(=C\c3cc(C)n(C)c3C)C2=O)c1 | -15.8% | 0.4% | ? | -19.0% | -15.2% | -62.5*
O=C(CN1C(=O)COc2ccc(S(=O)(=O)N3CCCCCC3)cc21)NCCc1ccccc1 | . | -3.1%[46.1 µM] | -11.3% | 6.8% | -13.6% | -9.5
C/C(=N/NC(=O)COc1ccc(C(C)(C)C)cc1)c1ccc(N2CCOCC2)cc1 | -4.3% | 0.562µM* | i | -3.2% | -13.5% | 14.7
COc1ccc(OC)c(-c2cc(Cl)c3c(c2)CC(CNC(=O)c2cccnc2SC)O3)c1 (centres undefined) | . | . | -14.7% | -2.9% | -13.0% | .
CN1CCc2cc(O)cc3c2C1Cc1ccc(O)c(O)c1-3 (centres undefined) | ? | . | i | -18.7% | -15.5% | .
O=c1[nH]c2ccccc2n1C1CCN(C(CCc2ccccc2)c2nnnn2C2CCCCC2)CC1 (centres undefined) | . | . | ? | 28.2µM* | ? | -90.8*

Screening results deposited in PubChem by National Center for Advancing Translational Sciences (NCATS).
